# In PubChem BioAssay (EPA / NIEHS):
# Records with an inconclusive call do not appear. The source made the active and inactive calls. How the source made its calls, unless noted: active means hit-call score of the fitted dose curve at least 0.9, where 1 is the maximum; inactive means score below 0.9.
# What was measured:
# [1] = ACEA_ER_80hr: ACEA Biosciences xCELLigence Real-Time Cell Analysis on Estrogen Receptor Agonism for Proliferation (AID 2282667; active means hit-call score of the fitted dose curve at least 0.9, where 1 is the maximum); settings: T47D proliferation, impedance (xCELLigence), 80 h
# Procedure, shortened: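 Real-time impedance growth kinetics of human T-47D breast cells read 80 h after dosing, gain-of-signal fitted relative to DMSO. Compounds: 1:4 serial series, top final concentration 100 uM, n = 2.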
# [2] = ATG_CRE_CIS: Attagene CIS-FACTORIAL HepG2 Assay for human cAMP Responsive Element (CRE) binding protein 3 (AID 2282926); settings: HepG2 CRE cis-reporter, Attagene multiplexed mRNA; actives raise or lower the signal
# Procedure, shortened: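 Endogenous transcription factor activity read via CRE-regulated reporter transcripts in transfected HepG2 cells. After 24 h exposure, RNA was reverse-transcribed, amplified, fluorescently labelled and sized by capillary electrophoresis; gain or loss fitted against DMSO.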
# [3] = target: CCAAT/enhancer-binding protein beta (Homo sapiens) (UniProt P17676); assay: ATG_C_EBP_CIS: Attagene CIS-FACTORIAL HepG2 Assay for human CCAAT/Enhancer Binding Protein (C/EBP) beta (AID 2282927); settings: HepG2 Attagene cis-factorial transcription factor reporter; actives raise or lower the signal
# Sequence of CCAAT/enhancer-binding protein beta (Homo sapiens) (P17676 whole entry, looked up): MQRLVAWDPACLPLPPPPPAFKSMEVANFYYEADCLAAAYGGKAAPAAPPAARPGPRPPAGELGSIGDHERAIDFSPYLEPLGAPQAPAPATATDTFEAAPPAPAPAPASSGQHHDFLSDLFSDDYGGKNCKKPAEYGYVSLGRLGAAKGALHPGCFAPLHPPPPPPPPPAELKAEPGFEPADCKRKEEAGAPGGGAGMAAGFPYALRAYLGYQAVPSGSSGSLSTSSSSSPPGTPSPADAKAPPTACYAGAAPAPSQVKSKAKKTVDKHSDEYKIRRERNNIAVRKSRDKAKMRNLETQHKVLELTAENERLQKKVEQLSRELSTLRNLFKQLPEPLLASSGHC
# Procedure, shortened: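 Endogenous transcription factor activity in human liver HepG2 cells is inferred from induction of a CEBPB-linked reporter mRNA. Exposure lasts 24 h; activity is fitted in both directions relative to DMSO.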
# [4] = ATG_CMV_CIS: Attagene CIS-FACTORIAL HepG2 Assay for human CMV (Internal Marker) (AID 2282928); settings: HepG2 CMV promoter reporter, transcription factor profiling; actives raise or lower the signal;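 further: endpoint acts as a background internal control marker rather than a target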
# Procedure, shortened: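 Reporter transcripts from transfected HepG2 cells are isolated after 24 h of chemical dosing, reverse-transcribed and amplified. Fragments labeled with 6-FAM are cut with HpaI and quantified by capillary electrophoresis; DMSO defines baseline.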
# [5] = ATG_DR4_LXR_CIS: Attagene CIS-FACTORIAL HepG2 Assay for human Liver X Receptor (LXR), DR4 submotif (AID 2282929); settings: HepG2 Attagene DR4 cis-reporter, mRNA transcription; actives raise or lower the signal
# Procedure, shortened: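 Measures endogenous transcription factor activity via a DR4-driven reporter transcript in human HepG2 cells. Compounds incubated 24 h; mRNA quantified by RT-PCR and capillary electrophoresis, analysed as gain or loss of signal versus DMSO.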
# [6] = target: Aryl hydrocarbon receptor (Homo sapiens) (UniProt P35869); assay: ATG_Ahr_CIS: Attagene CIS-FACTORIAL HepG2 Assay for human Aryl Hydrocarbon Receptor (Ahr) (AID 2282930); settings: HepG2 AhR cis-factorial reporter transcription; actives raise or lower the signal
# Sequence of Aryl hydrocarbon receptor (Homo sapiens) (P35869 whole entry, looked up): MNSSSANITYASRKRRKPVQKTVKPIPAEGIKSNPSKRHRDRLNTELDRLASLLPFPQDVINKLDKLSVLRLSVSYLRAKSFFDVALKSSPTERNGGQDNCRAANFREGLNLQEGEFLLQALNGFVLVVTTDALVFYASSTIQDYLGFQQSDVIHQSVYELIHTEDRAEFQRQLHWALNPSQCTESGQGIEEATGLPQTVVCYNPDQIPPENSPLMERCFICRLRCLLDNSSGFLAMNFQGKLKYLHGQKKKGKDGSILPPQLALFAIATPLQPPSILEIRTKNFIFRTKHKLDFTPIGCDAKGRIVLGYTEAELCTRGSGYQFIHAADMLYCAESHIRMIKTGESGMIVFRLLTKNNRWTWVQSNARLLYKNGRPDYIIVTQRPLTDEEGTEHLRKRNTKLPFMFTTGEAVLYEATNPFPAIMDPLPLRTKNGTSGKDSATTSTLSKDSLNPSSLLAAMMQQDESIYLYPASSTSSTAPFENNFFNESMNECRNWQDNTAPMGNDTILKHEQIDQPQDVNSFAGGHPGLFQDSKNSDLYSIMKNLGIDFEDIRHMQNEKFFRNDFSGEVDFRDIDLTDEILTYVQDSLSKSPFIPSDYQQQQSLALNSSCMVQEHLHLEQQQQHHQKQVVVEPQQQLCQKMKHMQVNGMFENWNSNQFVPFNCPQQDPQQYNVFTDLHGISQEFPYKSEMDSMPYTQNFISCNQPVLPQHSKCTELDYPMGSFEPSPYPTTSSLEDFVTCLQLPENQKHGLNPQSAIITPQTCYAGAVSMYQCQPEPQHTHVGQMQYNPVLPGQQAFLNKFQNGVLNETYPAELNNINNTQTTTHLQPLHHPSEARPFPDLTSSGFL
# Procedure, shortened: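 Transient MRTU transfection of HepG2 → 24 h compound exposure → total RNA, oligo(dT) RT → PCR, 6-FAM extension, HpaI cut → CE fluorescence. DMSO = baseline; bidirectional curve fit.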
# [7] = ATG_AP_1_CIS: Attagene CIS-FACTORIAL HepG2 Assay for human Activator Protein 1 (AP-1) (AID 2282931); settings: HepG2 Attagene cis-factorial AP-1 reporter mRNA; actives raise or lower the signal
# Procedure, shortened: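 Bidirectional concentration-response fitting against DMSO controls. Underlying signal: reporter mRNA from cis-promoter constructs in transiently transfected HepG2, measured after 24 h by RT-PCR and capillary electrophoresis.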
# [8] = ATG_AP_2_CIS: Attagene CIS-FACTORIAL HepG2 Assay for human Activator Protein 2 (AP-2) (AID 2282932); settings: HepG2 AP-2 cis-reporter, Attagene transcription factor profiling; actives raise or lower the signal
# Procedure, shortened: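 Transiently transfected HepG2 cells are exposed to chemical for 24 h. Reporter transcripts are then measured as fluorescence following RT-PCR and capillary separation, and gain- or loss-of-signal is fitted relative to DMSO.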
# [9] = ATG_BRE_CIS: Attagene CIS-FACTORIAL HepG2 Assay for human Bone Morphogenetic Protein (BMP) Response Element (BRE) (AID 2282933); settings: HepG2 BMP response element reporter, Attagene transcription factor profiling; actives raise or lower the signal
# Procedure, shortened: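 HepG2 cells transiently transfected with CIS reporter units (endogenous TF activity, BMP response element), dosed 24 h. Reporter mRNA quantified by RT-PCR, fluorescent labelling and capillary electrophoresis; bidirectional fit vs DMSO baseline.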
# [10] = target: Retinoic acid receptor alpha (Homo sapiens) (UniProt P10276); assay: ATG_DR5_RAR_CIS: Attagene CIS-FACTORIAL HepG2 Assay for human Retinoic Acid Receptor Alpha (RARE), DR5 submotif (AID 2282934); settings: HepG2 Attagene cis-factorial RARE DR5 reporter, mRNA; actives raise or lower the signal;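 on AC50: reporter responds to endogenous RAR alpha beta and gamma in HepG2 not RARA alone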
# Sequence of Retinoic acid receptor alpha (Homo sapiens) (P10276 whole entry, looked up): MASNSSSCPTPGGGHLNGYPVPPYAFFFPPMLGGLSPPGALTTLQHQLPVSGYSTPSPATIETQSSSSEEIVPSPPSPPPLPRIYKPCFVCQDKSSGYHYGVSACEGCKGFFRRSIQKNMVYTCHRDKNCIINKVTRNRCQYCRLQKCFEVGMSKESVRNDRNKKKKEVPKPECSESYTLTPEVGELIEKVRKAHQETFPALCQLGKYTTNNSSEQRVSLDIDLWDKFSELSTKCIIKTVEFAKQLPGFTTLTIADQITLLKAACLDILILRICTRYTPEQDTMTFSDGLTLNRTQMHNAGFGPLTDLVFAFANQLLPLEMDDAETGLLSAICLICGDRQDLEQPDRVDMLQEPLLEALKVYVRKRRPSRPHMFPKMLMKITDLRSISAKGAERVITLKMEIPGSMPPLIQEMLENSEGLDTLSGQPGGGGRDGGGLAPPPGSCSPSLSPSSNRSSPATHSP
# Procedure, shortened: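 Transient MRTU transfection of HepG2; 24 h compound treatment; TriZol RNA, oligo(dT) RT, PCR, FAM labelling, capillary electrophoresis. Bidirectional fit vs DMSO. Endogenous TF activity at DR5 RARE.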
SMILES,outcome [1],outcome [2],outcome [3],outcome [4],outcome [5],outcome [6],outcome [7],outcome [8],outcome [9],outcome [10],AC50 [1],AC50 [6],AC50 [4],AC50 [7],AC50 [9],AC50 [5],AC50 [10]
CC(C)CO,inactive,inactive,inactive,inactive,inactive,inactive,inactive,inactive,inactive,inactive,–,–,–,–,–,–,–
COCC(=O)O,inactive,inactive,inactive,inactive,inactive,inactive,inactive,inactive,inactive,inactive,–,–,–,–,–,–,–
Cc1noc(NS(=O)(=O)c2ccc(N)cc2)c1C,inactive,inactive,inactive,inactive,inactive,inactive,inactive,inactive,inactive,inactive,–,–,–,–,–,–,–
CCC(C)C(=O)OCCc1ccccc1 (stereo unspecified),–,inactive,inactive,inactive,inactive,inactive,inactive,inactive,inactive,inactive,1.68 µM (active),–,–,–,–,–,–
Cc1c(O)cccc1O,inactive,inactive,inactive,inactive,inactive,–,inactive,inactive,inactive,inactive,–,37.8 µM (active),–,–,–,–,–
O=S(=O)(O)c1ccc(N=Nc2c(O)ccc3ccccc23)cc1,inactive,inactive,inactive,inactive,inactive,–,inactive,inactive,inactive,inactive,–,1.3 µM (active),–,–,–,–,–
O=C1CCCCC1C1CCCCC1 (stereo unspecified),inactive,inactive,inactive,inactive,inactive,inactive,inactive,inactive,inactive,inactive,–,–,–,–,–,–,–
O=C(O[C@@H]1Cc2c(O)cc(O)cc2O[C@@H]1c1cc(O)c(O)c(O)c1)c1cc(O)c(O)c(O)c1,inactive,inactive,inactive,–,inactive,inactive,–,inactive,–,inactive,–,–,20.8 µM (active),72.5 µM (active),3.86 µM (active),–,–
C=C(C)[C@@H]1CC=C(C)CC1,inactive,inactive,inactive,inactive,inactive,inactive,inactive,inactive,inactive,–,–,–,–,–,–,–,–
CCCCOC(=O)CCC(C)=O,inactive,inactive,inactive,inactive,inactive,inactive,inactive,inactive,inactive,inactive,–,–,–,–,–,–,–
C/C=C/C=C/CCCCCCCO,inactive,inactive,inactive,inactive,–,inactive,–,inactive,–,inactive,–,–,–,127 µM (active),156 µM (active),183 µM (active),–
Fc1ccc(Br)cc1,inactive,inactive,inactive,inactive,inactive,inactive,inactive,inactive,inactive,inactive,–,–,–,–,–,–,–
CCCCCCCC(=O)OCC(COC(=O)CCCCCCC)OC(=O)CCCCCCC,inactive,inactive,inactive,inactive,inactive,inactive,inactive,inactive,inactive,inactive,–,–,–,–,–,–,–
CCCCCCCC(=O)OCC,inactive,inactive,inactive,inactive,inactive,inactive,inactive,inactive,inactive,inactive,–,–,–,–,–,–,–
CC(=O)OCC=C(C)C,inactive,inactive,inactive,inactive,inactive,inactive,inactive,inactive,inactive,inactive,–,–,–,–,–,–,–
O=C1c2ccccc2C(=O)c2cc(S(=O)(=O)O)ccc21,inactive,inactive,inactive,inactive,inactive,inactive,inactive,inactive,inactive,inactive,–,–,–,–,–,–,–
CC(C)(O)Cc1ccccc1,inactive,inactive,inactive,inactive,inactive,inactive,inactive,inactive,inactive,inactive,–,–,–,–,–,–,–
CC(C=O)c1ccccc1 (stereo unspecified),inactive,inactive,inactive,inactive,inactive,inactive,inactive,inactive,–,inactive,–,–,–,–,–,–,–
Oc1ccc(/C=C/c2cc(O)cc(O)c2)cc1,inactive,inactive,inactive,–,–,inactive,inactive,inactive,inactive,inactive,–,–,22.7 µM (active),–,–,100 µM (active),–
CCCSSCCC,inactive,inactive,inactive,inactive,inactive,inactive,inactive,inactive,inactive,inactive,–,–,–,–,–,–,–
C[N+](C)(C)CCCNS(=O)(=O)C(F)(F)C(F)(F)C(F)(F)C(F)(F)C(F)(F)C(F)(F)C(F)(F)C(F)(F)F,inactive,inactive,inactive,–,inactive,inactive,inactive,inactive,–,inactive,–,–,55.4 µM (active),–,–,–,–
NNS(=O)(=O)c1ccc(Oc2ccc(S(=O)(=O)NN)cc2)cc1,inactive,inactive,inactive,inactive,inactive,–,inactive,inactive,inactive,inactive,–,62.3 µM (active),–,–,–,–,–
CCOC(=O)C1=NN(c2ccc(Cl)cc2Cl)C(C)(C(=O)OCC)C1 (stereo unspecified),inactive,inactive,inactive,inactive,inactive,inactive,–,inactive,–,inactive,–,–,–,164 µM (active),–,–,–
C=CC(=O)NC(C)(C)C,inactive,inactive,inactive,–,inactive,inactive,inactive,inactive,inactive,–,–,–,48.7 µM (active),–,–,–,27.2 µM (active)
CC(C)c1ccc2ncccc2c1,inactive,inactive,inactive,–,inactive,inactive,inactive,inactive,inactive,inactive,–,–,53.5 µM (active),–,–,–,–
